Among all 5,500 compounds or so, about 2,000 (36%) were called active. Another 18% or so got no clear call; they are omitted. The list shows a part of the results. Values without a mark were called inactive. No stated cut-off is given here; in the data, active means normalized growth mostly below about 0.91 (no sharp cut-off); inconclusive means no clear call, values can overlap the other calls; inactive means mostly above about 0.92.
Assay: chemical genetic growth profiling, strain panel (AID 1159580);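 further: tested at 20 µM; growth read once vehicle control cultures reached saturation at 30 °C; 1 = growth at the plate median or of vehicle wells; lower values mean less growth of the strain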
Settings: S. cerevisiae deletion strains, growth OD

SMILES: C[C@]12CC[C@@H](O)CC1CC[C@@H]1[C@@H]2CC[C@]2(C)C(=O)CC[C@@H]12 (stereo partly specified)
- normalized growth (locus YAL013W, strain DEP1, active compounds read low): 0.895 (active)
- normalized growth (locus YAL040C, strain CLN3, active compounds read low): 0.989
- normalized growth (locus YCL061C, strain MRC1 (second series), active compounds read low): 1
- normalized growth (locus YDR363W, strain ESC2, active compounds read low): 0.938
- normalized growth (locus YER002W, strain NOP16, active compounds read low): 1.02
- normalized growth (locus YGR078C, strain PAC10, active compounds read low): 0.973
- normalized growth (locus YNL175C, strain NOP13, active compounds read low): 1.01
- normalized growth (locus YNL197C, strain WHI3, active compounds read low): 0.993
- normalized growth (locus YNL224C, strain SQS1, active compounds read low): 0.997
- normalized growth (locus YOR083W, strain WHI5 (second series), active compounds read low): 0.885
- normalized growth (locus YPL241C, strain CIN2, active compounds read low): 1.04
